PubChem BioAssay AID763 (NMMLSC, 2007)
Calls of active or inactive are those of the source. No rule for the calls is given here.

The molecules below were run against fMet-Leu-Phe receptor (Homo sapiens) (UniProt P21462) (assay: human FPR1 ligand displacement single-point test – cell-based, single concentration, selectivity assay for FPRL1 ligand SAR project, SAR follow-up (AID 763)). Details: FPR1-expressing cells, fluorescent ligand binding inhibition, hits give high values; at 5.4 µM unless noted.
fMet-Leu-Phe receptor (Homo sapiens), sequence (P21462 whole entry, looked up): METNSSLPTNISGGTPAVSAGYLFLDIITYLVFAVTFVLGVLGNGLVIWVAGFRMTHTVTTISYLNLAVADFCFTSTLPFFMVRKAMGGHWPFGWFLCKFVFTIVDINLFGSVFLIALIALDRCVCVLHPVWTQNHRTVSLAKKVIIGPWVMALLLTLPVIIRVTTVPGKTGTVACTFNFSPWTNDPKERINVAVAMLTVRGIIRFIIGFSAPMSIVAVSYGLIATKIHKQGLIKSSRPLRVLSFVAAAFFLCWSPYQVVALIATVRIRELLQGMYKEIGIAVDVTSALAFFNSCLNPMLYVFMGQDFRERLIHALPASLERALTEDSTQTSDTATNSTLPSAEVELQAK

inhibition, inactive:
COc1ccc(-c2cn3cccnc3n2)cc1NC(=O)c1cccc(Br)c1 0.1% [at 5.3 µM]
COc1ccc(-c2cn3cccnc3n2)cc1NC(=O)c1ccc(C)c(C)c1 -2.6% [at 6 µM]
FC(F)(F)c1nc(N2CCN(Cc3ccccc3)CC2)nc2c1CCCCC2 0.9% [at 5.7 µM]
COc1ccc(-c2cn3cccnc3n2)cc1NC(=O)CCCc1ccccc1 -0.5% [at 5.8 µM]
FC(F)(F)c1cc(-c2ccccc2)nc(N2CCN(C(c3ccccc3)c3ccccc3)CC2)n1 -4.1% [at 4.7 µM]
Fc1ccc(-c2cc(C(F)(F)F)nc(N3CCN(c4ccc(F)cc4)CC3)n2)cc1 -2% [at 5.3 µM]
Cc1ccccc1C(=O)N1CCN(c2nc(-c3ccccc3)c3cc(Cl)ccc3n2)CC1 -3.4% [at 5 µM]
CCOC(=O)N1CCN(c2nc(-c3ccc(C)cc3)cc(C(F)F)n2)CC1 1.5% [at 5.9 µM]
CCCC(=O)Nc1cccc(-c2cn3cccnc3n2)c1 -1.6% [at 7.9 µM]
Fc1ccc(-c2cc(C(F)(F)F)nc(N3CCN(c4ccccc4)CC3)n2)cc1 -1% [at 5.5 µM]
COc1ccc(-c2cn3cccnc3n2)cc1NC(=O)c1ccc(F)c(F)c1 -1.7% [at 5.8 µM]
Fc1ccc(-c2cc(C(F)(F)F)nc(N3CCN(C(c4ccccc4)c4ccccc4)CC3)n2)cc1 1.3% [at 4.5 µM]
O=C(c1cccc(F)c1)N1CCN(c2nc(-c3cccs3)cc(C(F)(F)F)n2)CC1 1.1% [at 5.1 µM]
COc1ccc(C2CC(=O)c3cnc(N4CCN(Cc5ccc6c(c5)OCO6)CC4)nc3C2)c(OC)c1 (centres undefined) -4.7% [at 4.4 µM]
COc1ccc(-c2cn3cccnc3n2)cc1NC(=O)C1CCCCC1 3.2% [at 6.3 µM]
COc1ccc(-c2cn3cccnc3n2)cc1NC(=O)C1CCCC1 6.6% [at 6.6 µM]
O=C(O)CCCC(=O)N1CCN(c2nc(-c3ccccc3)c3ccccc3n2)CC1 -2.1% [at 5.5 µM]
Cc1ccc(-c2cc(C(F)F)nc(N3CCN(c4ccccc4)CC3)n2)cc1 -2.2% [at 5.8 µM]
O=C(c1ccccc1)N1CCN(c2nc(-c3ccccc3)c3cc([N+](=O)[O-])ccc3n2)CC1 -6% [at 5.1 µM]
CCOC(=O)N1CCN(c2nc(-c3ccc(F)cc3)cc(C(F)(F)F)n2)CC1 0.3% [at 5.6 µM]
COc1ccc(C(=O)Nc2cc(-c3cn4cccnc4n3)ccc2OC)cc1 3.4% [at 5.9 µM]
CC(=O)N1CCN(c2nc(-c3ccccc3)c3cc(Cl)ccc3n2)CC1 2.2% [at 6.1 µM]
COc1ccc(-c2cn3cccnc3n2)cc1NC(=O)c1ccc(Br)cc1 -0.1% [at 5.3 µM]
Fc1ccc(-c2cc(C(F)(F)F)nc(N3CCN(Cc4ccccc4)CC3)n2)cc1 0% [at 5.3 µM]
COc1ccc(-c2cn3cccnc3n2)cc1NC(=O)c1ccccc1F 2.4% [at 6.1 µM]
COc1ccc(C2CC(=O)c3cnc(N4CCN(Cc5ccc6c(c5)OCO6)CC4)nc3C2)cc1 (centres undefined) 0.4% [at 4.7 µM]
COc1ccc(-c2cn3cccnc3n2)cc1NC(=O)C1CC1 -2.9% [at 7.2 µM]
COc1ccc(-c2cn3cccnc3n2)cc1NC(=O)c1ccccc1C(F)(F)F -3.2%
Clc1cccc(-c2nc(N3CCN(Cc4ccccc4)CC3)nc3c2COc2ccccc2-3)c1 5.3% [at 4.7 µM]
CCN1CCN(c2nc(-c3cccc(Cl)c3)c3c(n2)-c2ccccc2OC3)CC1 -9.4% [at 5.5 µM]
FC(F)(F)c1cc(-c2ccco2)nc(N2CCN(C(c3ccccc3)c3ccccc3)CC2)n1 0.5% [at 4.8 µM]
COc1ccc(-c2cn3cccnc3n2)cc1NC(=O)c1c(-c2ccccc2Cl)noc1C 2.7% [at 4.8 µM]
COc1cccc(C(=O)Nc2cc(-c3cn4cccnc4n3)ccc2OC)c1 1% [at 5.9 µM]
COc1ccccc1-c1cc(C(F)(F)F)nc(N2CCN(C(c3ccccc3)c3ccccc3)CC2)n1 6.5% [at 4.4 µM]
